This is part of a sample that, as a whole, favours compounds with a hit. Of some 79,000 tested, about 15% had one in any assay. Values without a mark were called inactive. Active and inactive are the calls of the source. Cut-off read from the data, not from the text of the source: active = growth inhibition above about 70%; inactive = the rest.
Test: NCI Yeast Anticancer Drug Screen. Data for the rad52 strain (AID 147);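 note: 0% = growth of vehicle-treated control cultures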
Conditions: S. cerevisiae rad52 mutant growth inhibition, hits give high values
Method: Growth inhibition of yeast strains with defined genetic alterations is measured as a screen for potential anti-cancer activity. Selected strains with alterations in DNA damage repair or cell cycle control were exposed to compounds and growth inhibition was measured relative to vehicle treated controls. The strain used in this assay is rad52

Row | Compound | growth inhibition (at 1.2 µM) | growth inhibition (at 3.7 µM) | growth inhibition (at 11.0 µM) | growth inhibition (at 33.0 µM) | growth inhibition (at 100.0 µM)
1 | O=C(O)c1cc2ccccc2c2c1C(=O)c1ccccc1-2 | -3% | 21% | 74% (active) | 96% (active) | 94% (active)
2 | Cc1c2ccnc(C(=O)NCCN(C)C)c2cc2c3cc(O)ccc3n(C)c12 | 2% | 23% | 69% | 88% (active) | 92% (active)
3 | COC(=O)CCC(NC(=S)N/N=C(\C)c1ccccn1)C(=O)OC (stereo not given) | -21% | -27% | 1% | 61% | 90% (active)
4 | OCC(CO)C(c1cccc2ccccc12)c1cccc2ccccc12 | 3% | 42% | 98% (active) | 98% (active) | 88% (active)
5 | Cc1ccc(NC(c2ccccc2)c2ccc3cccnc3c2O)cc1 (stereo not given) | -1% | 0% | -1% | -1% | -2%
6 | Cc1ccccc1N=Cc1cc(Cl)ccc1O | -11% | -3% | 4% | 21% | 96% (active)
7 | CCCCc1nnc(NS(=O)(=O)c2ccc(C)cc2)s1 | -14% | -20% | -3% | 37% | 83% (active)
8 | COC(=O)/C=C(/C(=O)OC)C(Cl)(Cl)Cl | -32% | 7% | 47% | 97% (active) | 100% (active)
